This is an account of results in ChEMBL document CHEMBL4513216, “Probing the Open Global Health Chemical Diversity Library for Multistage-Active Starting Points for Next-Generation Antimalarials” (ACS Infect Dis, 2020).

Hit rate of the full screen: of about 69,000 compounds, about 8,600 (12%) showed an effect of 50% or more. What follows is part of a selection rich in strong results, with near analogues and random picks from the rest.

The assay relates to Plasmodium berghei. As to the kind of experiment: Screen against P. berghei liver stage (PbLuc), transformed with Luciferase, at 10uM. The class given is functional, HepG2. Particulars: tested at 10 uM.
`OCC1(CCOc2ccccc2)CCN(c2ccc(Cl)cn2)CC1`: the INHIBITION is given as 32.2%. Under `COc1ccc(Cc2cccc(C3CCN(C)CC3)n2)cc1` stands 43.8%; under `CN1C(=O)CCC12CCC(NC(=O)NCc1cccnc1)CC2` (configuration not stated), 28.5%. Regarding `CC(C)[C@@H]1CN(Cc2c[nH]nc2-c2ccc(F)cc2)C[C@H]1NS(C)(=O)=O`, the INHIBITION is -5.22%. For the molecule `CCn1ccc2ccnc(CC3CN(C(=O)c4ccc(F)cc4)C3)c21`, the INHIBITION came to 16.5%. As for `CCOC(=O)c1cc2n(n1)CCCO2`, the INHIBITION is recorded as 57.6%. Take `Cn1cnnc1C1CCN(C(=O)COCc2ccccc2Cl)CC1`: the INHIBITION is given as 39.2%. For `O=C(Nc1cccnc1)C1Cc2nc(-c3ccsc3)sc2N1CC1CC1` (configuration not stated), the INHIBITION was 60.9%. Consider `CCOc1ccc(CNCc2cccnc2N(C)C)cc1`, for which the INHIBITION is listed as 39.7%. In the case of `O=C(CC1CCc2ccccc21)N1CCC(O)(c2cccnc2)CC1` (configuration not stated) it was 6.83%; in that of `CN(Cc1ccccc1)CC(O)Cn1cnc2c(Cl)cc(Cl)cc2c1=O` (configuration not stated), 27.433%; in that of `Cc1csc(CN2CC[C@@](O)(C3CCOCC3)[C@H](C)C2)n1`, 9.55%. As to `c1cncc(N2CCCC3(CN(Cc4cccs4)CCO3)C2)c1` (configuration not stated), the INHIBITION is on record as 63.7%. Under `CCc1nc2ccccc2c(=O)n1CC1(O)CCN(C(=O)C2CC2)CC1` stands 18.3%; under `Cc1nnn2c1COCC(CNCc1nccs1)C2` (configuration not stated), -27.6%. Take `O=C(c1coc(COc2ccccc2F)n1)N1CCCO1`: the INHIBITION was -4.235%.

For `Cc1nccn1CC1CCCN(S(=O)(=O)c2cnn(C)c2)C1` (configuration not stated), the INHIBITION was 42.5%.

For `CCOc1ccccc1C(=O)NC(CC(=O)O)c1cccs1` (configuration not stated), the INHIBITION is recorded as 13.3%. With `O=C(c1cc2c([nH]c1=O)CCC2)N1CCCC1c1ccccc1` (configuration not stated), the INHIBITION worked out at -19.7%. In the case of `Cc1ccc(O)c(CN(CCCn2ccnc2)Cc2ccc(C)s2)c1` it was 79.7%.

As for `Cc1ccc(-c2nc(CN3CCn4c(nnc4C4CC4)C3)co2)c(C)c1`, the INHIBITION came to 54.4%. In the case of `Cc1nc(N2CCOCC2)ncc1-c1cc(O)nc(N2CCCCC2)n1`, the INHIBITION is recorded as 20.9%. Regarding `Cc1ncccc1CNCC1CCCN1c1cccnn1` (configuration not stated), the INHIBITION came out at 7.67%. Consider `O=C(CCc1nnc(-c2ccccc2)o1)N1CCN(CC2CC2)CC1`, for which the INHIBITION was found to be -17%.

Take `COCCN1CC[C@@H]2OC[C@H](C(=O)NCc3cccs3)C[C@@H]2C1`: the INHIBITION stood at 41.5%. In the case of `Cc1ccc2c(c1)c(Sc1ccccc1)c(CC(=O)O)n2C` it was 12.8%. For the molecule `Cc1cc(C(=O)N2CC[C@@H]3CO[C@@H](CN4CCCC4)[C@@H]3C2)no1`, the INHIBITION is 23.3%.

Regarding `CCN(CC)S(=O)(=O)c1cnccc1N1CCN(C(C)C)CC1`, the INHIBITION is recorded as -26.8%. As for `CNC(=O)c1nc(COc2ccc3c(c2)OCO3)no1`, the INHIBITION was found to be 53.7%. `Cc1ccc(C(=O)N2C[C@H](N3CCOCC3)[C@@H]3OCCC[C@@H]32)cn1`: the INHIBITION came out at 50.3%.

Take `Cc1nnsc1CN1CC[C@@](O)(C2CCC2)[C@H](C)C1`: the INHIBITION was determined as 66.7%. Under `O=C(NC1CCN(c2ncccn2)CC1)c1cc2c([nH]c1=O)CCC2` stands -46.5%; under `OC1(CN2CCOC(Cn3cccn3)C2)CCCCC1` (configuration not stated), -37.7%. As for `O=C1NCCCCC1Sc1ccc(F)c(F)c1` (configuration not stated), the INHIBITION is recorded as 25.2%. Under `O=C(c1c[nH]c(=O)c(Cl)c1)N1C[C@H]2CC[C@@H](C1)N(Cc1ccccc1)C2` stands -23.2%; under `COc1cccc(CN2CCCC(c3cc(C(N)=O)[nH]n3)C2)c1` (configuration not stated), -7.31%; under `O=C(CSCc1ccncc1)NCc1csc(Br)c1`, 43.2%. As to `O=C(CCN1C[C@H]2CC[C@@H]1C2)N1CCN(c2cccc(Cl)c2)C(=O)C1`, the INHIBITION came to -6.94%. As to `CC(=O)Nc1nc(C(=O)NCc2ccc(N3CCOCC3)nc2)cs1`, the INHIBITION turned out to be 19.4%. In the case of `NCCNS(=O)(=O)Cc1ccc(Br)cc1` it was 16.9%. For the molecule `CC(=O)N1CC(=O)N(c2ccccc2)CC12CCN(Cc1nccs1)C2` (configuration not stated), the INHIBITION was -0.912%. With `CC(C)c1cc(=O)[nH]c(-c2ccccc2CN2CCC(C)(C)C2)n1`, the INHIBITION stood at 29.4%. For the molecule `Cc1noc(C)c1C(=O)NCc1ccc(N2CCCCCC2)nc1`, the INHIBITION turned out to be 25.6%.

As for `CSc1ncc(CN(C)C(C)c2cccnc2)cn1` (configuration not stated), the INHIBITION stood at -1.33%.

As to `CCN(CC)CCNC(=O)c1ccc(-n2ccc3ccccc32)s1`, the INHIBITION is reported as 75.1%. As for `O=C(O)CCN(Cc1ccc(F)c(F)c1)C(=O)C1CC1`, the INHIBITION is reported as 40.1%. On to `Cc1nn(C)cc1C(=O)NCc1csc(C2CC2)n1`, for which the INHIBITION is on record as 18.3%. Take `Cn1c(N)nnc1SCc1ccc(Cl)cc1Br`: the INHIBITION was 11.6%. Consider `O[C@@H]1CC(CNCc2ccc(Cl)cc2)(COc2cccnc2)C[C@@H]1O` (some centres not stated), for which the INHIBITION is reported as -26.2%.

In the case of `CC(C)c1ncc(CN2CCOC(C(=O)Nc3ccccc3)C2)cn1` (configuration not stated), the INHIBITION is 6.32%. Consider `CCCc1noc(CCC(=O)N2CCCCC2Cn2cc(C)cn2)n1` (configuration not stated), for which the INHIBITION is 28.3%. As to `CN(Cc1cc2n(n1)CCN(C(=O)[C@H]1CCCO1)C2)Cc1nccs1`, the INHIBITION is 50.3%.

`Cc1cc(CN2C[C@@H]3COC[C@]3(CNC(=O)c3ccco3)C2)no1`: the INHIBITION was found to be 20.6%. In the case of `Cc1ccc(-c2cc(CN3CCc4cncnc4C3)on2)cc1`, the INHIBITION is reported as -8.91%.

Regarding `CCCc1noc(CCCC(=O)N2CCCC2c2cnn(C)c2)n1` (configuration not stated), the INHIBITION came to 64.7%. As for `CCc1ccc(CC(=O)N2CCN(c3nccn3C)CC2)cc1`, the INHIBITION was found to be 27%. Under `CCN(C(=O)CN1CCn2c(nnc2C2CC2)C1)C1=CCCCC1` stands 51.2%; under `CCc1cnc(N2CCCC(CCC(N)=O)C2)nc1` (configuration not stated), 17.9%. For `CCCNc1c(NC(=O)NCCCOC)c(=O)oc2ccccc12`, the INHIBITION is listed as -13.6%. In the case of `CCc1nccn1C1CCCN(C(=O)c2ccn(C)c(=O)c2)C1` (configuration not stated) it was 2.9%. In the case of `COCc1nc2cc(NCc3nc(C)cs3)ccc2o1`, the INHIBITION turned out to be -17.6%. Take `c1ccc(COC[C@H]2CC[C@H]3[C@H](CCN3Cc3cccs3)O2)nc1`: the INHIBITION worked out at 49.7%. For the molecule `CNc1ccnc(N(C)Cc2cc(-c3cccs3)n[nH]2)n1`, the INHIBITION worked out at 88.4%. As to `CC(Oc1cccc(Cl)c1)C(=O)Nc1cnn(CC(=O)NC2CC2)c1` (configuration not stated), the INHIBITION was determined as 10.7%.

Turning to `CN1Cc2[nH]nc(COCC3CC3)c2C1`, the INHIBITION is reported as -44.9%.

Turning to `O=C(c1cccs1)N1CCC(O)(CN2CCc3ccccc3C2)C1` (configuration not stated), the INHIBITION is 37.5%.

Regarding `CS(=O)(=O)N[C@@H]1CN(Cc2ccc3ncccc3c2)C[C@H]1O`, the INHIBITION was 23.9%.
